Common to all, as to assay: protein-binding microarray (PBM); PBM: ~300 nM protein, 6 mM HEPES pH 7.8, 80 mM KCl, 0.5 mM EDTA, 0.5 mM EGTA, 6% glycerol, 35 ng/ul poly-dIdC, 1% milk, 1 h, room temperature; Ap Aiptasia and Nv Nematostella (sea anemones) / Co Capsaspora / Aq Amphimedon (sponge) / Dm Drosophila / Hu human; RHD is the Rel homology domain; high values mean tight binding
Holding throughout (details): dsDNA, one strand shown

For assay [1], the target named is T1, GST-Ap-NF-kB RHD (Exaiptasia pallida (Aiptasia), UniProt A0A913YAJ5 2-422).
T1 sequence: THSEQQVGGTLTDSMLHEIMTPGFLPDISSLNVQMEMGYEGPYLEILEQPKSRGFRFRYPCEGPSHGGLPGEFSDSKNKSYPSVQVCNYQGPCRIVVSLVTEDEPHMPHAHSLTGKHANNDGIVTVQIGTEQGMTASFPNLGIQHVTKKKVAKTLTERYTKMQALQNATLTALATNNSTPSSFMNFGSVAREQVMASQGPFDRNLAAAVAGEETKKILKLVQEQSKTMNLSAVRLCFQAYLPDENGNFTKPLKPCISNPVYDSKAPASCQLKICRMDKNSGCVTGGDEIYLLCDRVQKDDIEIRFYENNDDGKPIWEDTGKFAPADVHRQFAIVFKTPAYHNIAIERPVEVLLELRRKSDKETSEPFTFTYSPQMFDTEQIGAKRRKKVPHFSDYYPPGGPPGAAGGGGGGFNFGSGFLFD

The target in assay [2] is T2, GST-Nv-NF-kB (Cys allele) (Nematostella vectensis, UniProt E5G601 2-411).
T2 sequence: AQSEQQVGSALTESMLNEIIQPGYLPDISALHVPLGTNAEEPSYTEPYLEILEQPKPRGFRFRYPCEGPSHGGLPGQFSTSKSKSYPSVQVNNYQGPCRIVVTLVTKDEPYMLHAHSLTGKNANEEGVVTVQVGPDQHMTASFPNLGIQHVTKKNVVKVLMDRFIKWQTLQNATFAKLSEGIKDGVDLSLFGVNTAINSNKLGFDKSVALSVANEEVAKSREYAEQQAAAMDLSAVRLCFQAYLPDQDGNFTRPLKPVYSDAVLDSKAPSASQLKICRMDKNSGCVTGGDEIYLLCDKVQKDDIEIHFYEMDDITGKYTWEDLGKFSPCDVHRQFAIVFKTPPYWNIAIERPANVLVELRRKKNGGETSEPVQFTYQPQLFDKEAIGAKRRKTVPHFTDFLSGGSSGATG

Assay [3] concerns the target T3, GST-Co-NF-kB (Capsaspora owczarzaki, UniProt F1ARL5 200-546).
T3 sequence: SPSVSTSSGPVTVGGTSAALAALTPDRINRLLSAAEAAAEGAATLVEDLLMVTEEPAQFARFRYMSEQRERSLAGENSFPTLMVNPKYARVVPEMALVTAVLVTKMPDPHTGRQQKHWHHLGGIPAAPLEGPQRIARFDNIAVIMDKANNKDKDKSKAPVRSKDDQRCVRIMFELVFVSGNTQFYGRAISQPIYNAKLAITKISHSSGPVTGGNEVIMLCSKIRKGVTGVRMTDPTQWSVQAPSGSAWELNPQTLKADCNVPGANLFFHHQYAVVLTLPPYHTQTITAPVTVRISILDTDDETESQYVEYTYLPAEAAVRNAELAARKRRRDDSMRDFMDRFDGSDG

Assay [4] deals with T4, GST-Dm-Relish (Drosophila melanogaster, UniProt Q94527 99-473).
T4 sequence: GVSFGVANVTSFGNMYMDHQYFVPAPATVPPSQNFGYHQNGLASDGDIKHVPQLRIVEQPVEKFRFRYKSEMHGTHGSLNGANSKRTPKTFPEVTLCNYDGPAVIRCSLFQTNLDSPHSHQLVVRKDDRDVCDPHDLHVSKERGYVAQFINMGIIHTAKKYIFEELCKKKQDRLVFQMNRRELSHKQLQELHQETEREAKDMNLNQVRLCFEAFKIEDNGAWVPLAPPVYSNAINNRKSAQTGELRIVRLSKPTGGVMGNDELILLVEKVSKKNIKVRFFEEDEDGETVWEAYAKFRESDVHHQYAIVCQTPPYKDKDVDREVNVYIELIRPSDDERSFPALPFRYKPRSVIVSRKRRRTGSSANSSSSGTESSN

Assay [5] deals with T5, GST-Aq-NF-kB (Amphimedon queenslandica, UniProt A9Y5G7 2-389).
T5 sequence: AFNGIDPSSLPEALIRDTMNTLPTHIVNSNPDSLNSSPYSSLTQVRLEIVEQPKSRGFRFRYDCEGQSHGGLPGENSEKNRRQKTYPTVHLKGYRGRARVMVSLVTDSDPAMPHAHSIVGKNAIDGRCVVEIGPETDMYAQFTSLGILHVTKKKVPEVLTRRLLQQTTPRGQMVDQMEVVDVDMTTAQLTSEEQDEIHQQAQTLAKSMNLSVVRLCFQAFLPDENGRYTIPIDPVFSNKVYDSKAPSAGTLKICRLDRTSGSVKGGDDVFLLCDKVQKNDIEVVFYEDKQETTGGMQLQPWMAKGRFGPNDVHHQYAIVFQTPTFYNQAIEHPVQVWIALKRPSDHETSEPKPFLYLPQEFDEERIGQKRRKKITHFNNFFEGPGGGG

As for “CCGATTAACATCAGGGAACTACCTGATGTTAATCGGGTCTTGATTCGCTTGACGCTGCTG”, the binding signal in assay [1] was determined as 4.91 z-score; in assay [2] it was 4.67 z-score; in assay [3], 1.23 z-score; in assay [4] it was 8.33 z-score; in assay [5], 6.44 z-score.
Taken in the same sequence, the figures for “CCGATTAACATCAGGGACTCCCATGATGTTAATCGGGTCTTGATTCGCTTGACGCTGCTG” were 5.29 z-score, 4.05 z-score, 1.08 z-score, 9.01 z-score and 4.46 z-score.
Taken in the same sequence, the figures for “CCGATTAACATCAGGGGGCATTATGATGTTAATCGGGTCTTGATTCGCTTGACGCTGCTG” were 3.92 z-score, 4.06 z-score, 2.64 z-score, 2.7 z-score and 4.27 z-score.
The corresponding values for “CCGATTAACATCAGGGTATTCCATGATGTTAATCGGGTCTTGATTCGCTTGACGCTGCTG” are 3.89 z-score, 4.62 z-score, 1.19 z-score, 5.81 z-score and 4.83 z-score.
For “CCGATTAACATCAGGGAAACCACTGATGTTAATCGGGTCTTGATTCGCTTGACGCTGCTG”, the binding signal in assay [1] was determined as 3.4 z-score; in assay [2] it was 4.47 z-score; in assay [3], 3.12 z-score; in assay [4], 8.4 z-score; in assay [5], 6.48 z-score.
Taken in the same sequence, the figures for “CCGATTAACATCAGAAGTTTCCCTGATGTTAATCGGGTCTTGATTCGCTTGACGCTGCTG” were 4.01 z-score, 5.91 z-score, 5.14 z-score, 3.08 z-score and 6.09 z-score.
Taken in the same sequence, the figures for “CCGATTAACATCATCTCCCCCCATGATGTTAATCGGGTCTTGATTCGCTTGACGCTGCTG” were 4.75 z-score, 2.53 z-score, 8 z-score, 2.29 z-score and 4.57 z-score.
In the case of “CCGATTAACATCAACACCCCCCCTGATGTTAATCGGGTCTTGATTCGCTTGACGCTGCTG”, the binding signal in assay [1] is 5.32 z-score; in assay [2], 4.06 z-score; in assay [3], 5.33 z-score; in assay [4], 5.81 z-score; in assay [5], 4.43 z-score.
The corresponding values for “CCGATTAACATCAAATTCCCGTATGATGTTAATCGGGTCTTGATTCGCTTGACGCTGCTG” are 2.44 z-score, 4.38 z-score, 2.65 z-score, 3.19 z-score and 3.72 z-score.
The corresponding values for “CCGATTAACATCAATTGCCCCCCTGATGTTAATCGGGTCTTGATTCGCTTGACGCTGCTG” are 4.5 z-score, 2.81 z-score, 5.24 z-score, 3.87 z-score and 4.63 z-score.
The corresponding values for “CCGATTAACATCATCAGGGGGGATGATGTTAATCGGGTCTTGATTCGCTTGACGCTGCTG” are 4.58 z-score, 4.51 z-score, 6.21 z-score, 4.27 z-score and 5.18 z-score.
In the case of “CCGATTAACATCAAATTCCCAGATGATGTTAATCGGGTCTTGATTCGCTTGACGCTGCTG”, the binding signal in assay [1] was determined as 2.43 z-score; in assay [2] it was 3.57 z-score; in assay [3], 3.87 z-score; in assay [4], 3.52 z-score; in assay [5] it was 2.42 z-score.
Taken in the same sequence, the figures for “CCGATTAACATCAGGGATTACCATGATGTTAATCGGGTCTTGATTCGCTTGACGCTGCTG” were 3.4 z-score, 1.46 z-score, 1.11 z-score, 6.01 z-score and 3.67 z-score.
For the sequence “CCGATTAACATCAGGGCCCCCCCTGATGTTAATCGGGTCTTGATTCGCTTGACGCTGCTG”, the binding signal was found to be 6.57 z-score in assay [1]; 4.21 z-score in assay [2]; 2.89 z-score in assay [3]; 6.49 z-score in assay [4]; 7.6 z-score in assay [5].
The corresponding values for “CCGATTAACATCACCCGATTCCCTGATGTTAATCGGGTCTTGATTCGCTTGACGCTGCTG” are 2.55 z-score, 2.62 z-score, 2.5 z-score, 1.62 z-score and 2.54 z-score.
Taken in the same sequence, the figures for “CCGATTAACATCAAGGGGAGTCCTGATGTTAATCGGGTCTTGATTCGCTTGACGCTGCTG” were 6.71 z-score, 4.83 z-score, 2.5 z-score, 8.01 z-score and 5.29 z-score.
Taken in the same sequence, the figures for “CCGATTAACATCAAATACTTCCCTGATGTTAATCGGGTCTTGATTCGCTTGACGCTGCTG” were 2.22 z-score, 3.32 z-score, 2.96 z-score, 2.69 z-score and 4.24 z-score.
Consider “CCGATTAACATCAGGGGAACACATGATGTTAATCGGGTCTTGATTCGCTTGACGCTGCTG”, for which the binding signal in assay [1] amounted to 4.8 z-score; in assay [2], 5.02 z-score; in assay [3] it was 6.41 z-score; in assay [4], 4.31 z-score; in assay [5] it was 4.1 z-score.
With “CCGATTAACATCAGAATTGCCCCTGATGTTAATCGGGTCTTGATTCGCTTGACGCTGCTG”, the binding signal amounted to 2.58 z-score in assay [1]; 3.54 z-score in assay [2]; 1.95 z-score in assay [3]; 1.75 z-score in assay [4]; 3.86 z-score in assay [5].
For the sequence “CCGATTAACATCAGGACTCTCCCTGATGTTAATCGGGTCTTGATTCGCTTGACGCTGCTG”, the binding signal in assay [1] amounted to 3.59 z-score; in assay [2], 5.02 z-score; in assay [3], 1.1 z-score; in assay [4] it was 2.07 z-score; in assay [5], 7.56 z-score.
The corresponding values for “CCGATTAACATCAGGGAATTACATGATGTTAATCGGGTCTTGATTCGCTTGACGCTGCTG” are 4.01 z-score, 5.15 z-score, 4.3 z-score, 8.99 z-score and 4.92 z-score.
Taken in the same sequence, the figures for “CCGATTAACATCAAACAATTCCCTGATGTTAATCGGGTCTTGATTCGCTTGACGCTGCTG” were 3.25 z-score, 5.26 z-score, 3.45 z-score, 1.6 z-score and 4.85 z-score.
For the sequence “CCGATTAACATCAGGGGGGCACCTGATGTTAATCGGGTCTTGATTCGCTTGACGCTGCTG”, the binding signal in assay [1] is 4.84 z-score; in assay [2] it was 3.13 z-score; in assay [3] it was 3.02 z-score; in assay [4] it was 3.62 z-score; in assay [5], 4.5 z-score.
The corresponding values for “CCGATTAACATCAATTTCCCATATGATGTTAATCGGGTCTTGATTCGCTTGACGCTGCTG” are 1.56 z-score, 3.3 z-score, 2.34 z-score, 2.14 z-score and 2.17 z-score.
As to “CCGATTAACATCAAATCACCCCCTGATGTTAATCGGGTCTTGATTCGCTTGACGCTGCTG”, the binding signal in assay [1] came out at 4.73 z-score; in assay [2] it was 4.59 z-score; in assay [3], 6.61 z-score; in assay [4] it was 4.37 z-score; in assay [5], 5.32 z-score.
The corresponding values for “CCGATTAACATCACATTGTCCCCTGATGTTAATCGGGTCTTGATTCGCTTGACGCTGCTG” are 4.03 z-score, 4.18 z-score, 4.12 z-score, 1.73 z-score and 3.26 z-score.
Turning to “CCGATTAACATCAAGGGATTCCCTGATGTTAATCGGGTCTTGATTCGCTTGACGCTGCTG”, the binding signal is 6.28 z-score in assay [1]; 5.98 z-score in assay [2]; 2.7 z-score in assay [3]; 9.45 z-score in assay [4]; 6.56 z-score in assay [5].
